Data published in the supplement of paper PMC10849652.
The full data set covers some 7,900 targets. This sample favours those with a hit. About 0.6% of all pairs of compound and target were hits.

Experiments:
Assay in all cases: log2 fold change, soluble protein after heating vs DMSO (PISA); higher = thermal stabilisation; K562 cells, 10 uM, 30 min; active = over 0.2 and 3.5 SD of the protein, either way, in both replicates (recomputed)
[1] = compound: C#Cc1cccc(Nc2ncnc3cc(OCCOC)c(OCCOC)cc23)c1 [erlotinib]
Method in brief: (§1)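 Thermal stability values are relative to control samples and come from duplicates. They are expressed as log2 fold changes. For measurement, K562 cells (2×10^6 cells/mL) received 10 μM compound for 30 min, and aliquots were heated for 3 min over 48°C-58°C, pooled, and extracted at 4°C in PBS with 0.5% NP-40. Soluble protein, the supernatant after 21,000xg for 90 min, was quantified by TMTpro 16plex LC-MS/MS with equalised channel sums.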

[2] = compound: C/C(=N\NC(=O)C1=CC(=CC=C1)S(=O)(=O)N2CCOCC2)/C3=C(C=CC(=C3)Cl)O
Method in brief: as §1

[3] = compound: C1=CC(=C(C=C1Cl)C2=NC3=NC=CN=C3C(=N2)NC4=CC=NC=C4)F
Method in brief: as §1

[4] = compound: C1=CC(=CC=C1C2=NC3=C(N2)C=C(C=C3)C(=O)N)OC4=CC=C(C=C4)Cl
Method in brief: as §1

[5] = compound: C1=CC2=C(C=CC(=C2)/C=C\3/C(=O)NC(=NCC4=CC=CS4)S3)N=C1
Method in brief: as §1

[6] = compound: C1=CC2=NC=CN=C2C=C1/C=C/3\C(=O)NC(=O)S3
Method in brief: as §1

[7] = compound: C1=CC=C(C=C1)C2=NC(=C(N2)C3=CC=NC=C3)C4=CC(=C(C=C4)Cl)O
Method in brief: as §1

[8] = compound: C1=CC=C2C(=C1)C3=NNC4=CC=CC(=C43)C2=O
Method in brief: as §1

[9] = compound: C1CCN(C1)C(=O)NC2=CC=CC(=C2)NC3=NC=C(C(=N3)NCCC4=CN=CN4)Br
Method in brief: as §1

[10] = compound: C1CN(CCC1(CC2=CC=C(C=C2)Cl)N)C3=NC=NC4=C3C=CN4
Method in brief: as §1

[11] = compound: C1COCCN1CCN2C3=CC=CC=C3N=C2NC(=O)C4=CC(=CC=C4)[N+](=O)[O-] [IRAK-1-4 Inhibitor I]
Method in brief: as §1

[12] = compound: C=CC(=O)N1CCC[C@@H](n2nc(-c3ccc(Oc4ccccc4)cc3)c3c(N)ncnc32)C1 [ibrutinib]
Method in brief: as §1

[13] = compound: CC(=O)c1cnc2ccc(-c3cc(Cl)c(O)c(Cl)c3)nc2c1N[C@H]1CC[C@H](CN(C)C)CC1
Method in brief: as §1

[14] = compound: CC(C)(C)Cn1c(N)nc2ccc(-c3[nH]c(C(C)(C)C)nc3-c3ccc(F)cc3)nc21 [ralimetinib]
Method in brief: as §1

[15] = compound: CC(C)(O)CC(=O)NCCn1ccc2ncnc(Nc3ccc(Oc4cccc(C(F)(F)F)c4)c(Cl)c3)c21
Method in brief: as §1

[16] = compound: CC(C)C1=C2N=C(C=C(N2N=C1)NCC3=CC=CC=C3)NCCCCCCN
Method in brief: as §1

[17] = compound: CC(C)C[C@@H](C=O)NC(=O)[C@H](CC(C)C)NC(=O)[C@H](CC(C)C)NC(=O)OCc1ccccc1
Method in brief: as §1

[18] = compound: CC(C)N(C[C@H]1O[C@@H](n2cnc3c(N)ncnc32)[C@H](O)[C@@H]1O)[C@H]1C[C@@H](CCc2nc3cc(C(C)(C)C)ccc3[nH]2)C1 [pinometostat]
Method in brief: as §1

[19] = compound: CC1=C(C(CC(=O)N1)C2=CC=C(C=C2)C(F)(F)F)C(=O)NC3=C(C=C4C(=C3)C=NN4)F
Method in brief: as §1

[20] = compound: CC1=C(C2=C(C=C1)C(=O)C3=CC=CC=C3N2CCCN)C
Method in brief: as §1

Measured: log2 fold change

MCUR1 (UniProt Q96AQ8)
inactive: [1] -0.012 | [2] -0.03 | [3] 0.055 | [4] 0.003 | [5] 0.053 | [6] -0.006 | [7] 0.102 | [8] 0.005 | [9] -0.023 | [10] 0.063 | [11] 0.011 | [12] 0.041 | [13] -0.077 | [14] 0.118 | [15] -0.018 | [16] 0.065 | [18] -0.059 | [19] 0.015 | [20] -0.002
active: [17] -0.242

MAP3K20 (UniProt Q9NYL2)
inactive: [1] 0.014 | [2] -0.013 | [3] -0.009 | [4] 0.043 | [5] -0.009 | [6] 0.038 | [7] -0.011 | [8] -0.106 | [9] -0.046 | [10] -0.036 | [11] -0.043 | [12] -0.167 | [14] 0.019 | [15] -0.032 | [16] 0.034 | [17] 0.052 | [18] 0.099 | [19] 0.073 | [20] 0.027
active: [13] -0.654

KLHDC4 (UniProt Q8TBB5)
inactive: [1] -0.066 | [2] -0.075 | [3] -0.174 | [4] -0.013 | [5] 0.077 | [6] -0.123 | [7] -0.081 | [8] 0.07 | [9] -0.113 | [10] 0.119 | [11] -0.008 | [12] -0.011 | [13] -0.008 | [14] 0.062 | [15] 0.002 | [16] 0.065 | [17] 0.017 | [18] 0.199 | [19] -0.123 | [20] 0.159

MIEF1 (UniProt L0R8F8)
inactive: [1] 0.025 | [2] 0.102 | [3] 0.021 | [4] -0.022 | [5] -0.073 | [6] -0.072 | [7] 0.033 | [8] 0.02 | [9] -0.107 | [10] 0.019 | [11] 0.071 | [12] 0.065 | [13] 0.022 | [14] -0.004 | [15] 0.011 | [16] -0.021 | [17] -0.053 | [18] -0.005 | [19] 0.052 | [20] -0.004

MCU (UniProt Q8NE86)
inactive: [1] 0.007 | [2] 0.042 | [3] 0.083 | [4] 0.008 | [5] 0.027 | [6] 0.013 | [7] 0.001 | [8] 0.014 | [9] 0.004 | [10] 0.013 | [11] 0.06 | [12] -0.026 | [13] -0.036 | [14] -0.042 | [15] -0.108 | [16] -0.122 | [17] -0.026 | [18] 0.03 | [19] 0.025 | [20] 0.017

MGST1 (UniProt P10620)
UniProt P10620, sequence (P10620 whole entry, looked up): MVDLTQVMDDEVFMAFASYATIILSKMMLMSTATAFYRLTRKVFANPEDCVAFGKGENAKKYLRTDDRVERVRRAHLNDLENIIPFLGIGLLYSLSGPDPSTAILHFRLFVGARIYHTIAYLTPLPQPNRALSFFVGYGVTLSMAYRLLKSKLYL
inactive: [1] -0.032 | [2] -0.037 | [3] 0.063 | [4] 0.021 | [5] 0.02 | [6] 0.038 | [7] 0.024 | [8] -0.057 | [9] -0.004 | [10] -0.049 | [11] 0.002 | [12] 0.033 | [13] 0.064 | [14] -0.01 | [15] -0.001 | [16] -0.004 | [17] 0.011 | [18] -0.074 | [19] 0.032 | [20] 0.054

KDM5D isoform 3 (UniProt Q9BY66)
UniProt Q9BY66, sequence (Q9BY66 whole entry, looked up): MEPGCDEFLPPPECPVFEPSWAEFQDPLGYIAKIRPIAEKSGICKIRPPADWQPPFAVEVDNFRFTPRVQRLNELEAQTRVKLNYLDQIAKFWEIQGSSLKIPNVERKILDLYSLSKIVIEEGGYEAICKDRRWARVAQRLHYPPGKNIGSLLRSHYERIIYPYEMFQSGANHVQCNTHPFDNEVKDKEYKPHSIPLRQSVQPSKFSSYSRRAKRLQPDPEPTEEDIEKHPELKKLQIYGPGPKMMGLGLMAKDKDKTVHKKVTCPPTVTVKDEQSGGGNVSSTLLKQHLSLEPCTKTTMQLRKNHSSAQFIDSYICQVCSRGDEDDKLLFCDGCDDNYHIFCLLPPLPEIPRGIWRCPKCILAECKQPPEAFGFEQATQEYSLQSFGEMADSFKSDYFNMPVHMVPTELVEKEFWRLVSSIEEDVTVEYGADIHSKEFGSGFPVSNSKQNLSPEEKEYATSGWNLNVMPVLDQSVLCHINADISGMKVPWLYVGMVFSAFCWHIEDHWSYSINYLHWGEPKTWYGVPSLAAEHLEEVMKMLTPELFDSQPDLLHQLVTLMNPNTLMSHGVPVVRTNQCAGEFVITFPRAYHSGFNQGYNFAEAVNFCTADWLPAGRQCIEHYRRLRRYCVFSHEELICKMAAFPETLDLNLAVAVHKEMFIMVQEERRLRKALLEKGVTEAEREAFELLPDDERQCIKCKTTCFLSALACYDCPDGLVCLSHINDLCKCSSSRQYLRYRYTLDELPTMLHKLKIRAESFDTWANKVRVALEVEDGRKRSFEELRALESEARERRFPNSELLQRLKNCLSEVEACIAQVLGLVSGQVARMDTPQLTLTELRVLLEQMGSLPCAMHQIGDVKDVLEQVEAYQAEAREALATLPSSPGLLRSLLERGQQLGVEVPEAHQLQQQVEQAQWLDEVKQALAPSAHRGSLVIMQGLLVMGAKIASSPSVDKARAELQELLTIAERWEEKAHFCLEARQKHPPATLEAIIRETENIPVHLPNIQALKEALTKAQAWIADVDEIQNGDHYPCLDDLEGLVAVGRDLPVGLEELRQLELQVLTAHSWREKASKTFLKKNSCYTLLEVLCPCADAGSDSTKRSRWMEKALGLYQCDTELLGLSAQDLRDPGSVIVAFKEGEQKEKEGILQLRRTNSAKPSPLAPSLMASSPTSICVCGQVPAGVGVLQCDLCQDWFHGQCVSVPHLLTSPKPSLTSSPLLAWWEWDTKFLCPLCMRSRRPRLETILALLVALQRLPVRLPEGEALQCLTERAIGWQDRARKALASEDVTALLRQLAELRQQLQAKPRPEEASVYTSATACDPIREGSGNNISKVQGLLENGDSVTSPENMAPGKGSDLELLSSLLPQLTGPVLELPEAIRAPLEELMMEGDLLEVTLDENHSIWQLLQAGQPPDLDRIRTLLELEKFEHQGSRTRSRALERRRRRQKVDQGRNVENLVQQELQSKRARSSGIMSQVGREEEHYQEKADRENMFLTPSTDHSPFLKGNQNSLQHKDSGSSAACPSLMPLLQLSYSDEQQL
inactive: [1] -0.036 | [2] -0.142 | [3] 0.067 | [4] -0.147 | [5] 0.121 | [6] -0.034 | [7] -0.005 | [8] 0.026 | [9] 0.035 | [10] 0.022 | [11] -0.042 | [12] -0.222 | [13] -0.05 | [14] -0.083 | [15] -0.155 | [16] 0.036 | [17] 0.114 | [18] -0.047 | [19] 0.043 | [20] -0.103

IL27RA (UniProt Q6UWB1)
UniProt Q6UWB1, sequence (Q6UWB1 whole entry, looked up): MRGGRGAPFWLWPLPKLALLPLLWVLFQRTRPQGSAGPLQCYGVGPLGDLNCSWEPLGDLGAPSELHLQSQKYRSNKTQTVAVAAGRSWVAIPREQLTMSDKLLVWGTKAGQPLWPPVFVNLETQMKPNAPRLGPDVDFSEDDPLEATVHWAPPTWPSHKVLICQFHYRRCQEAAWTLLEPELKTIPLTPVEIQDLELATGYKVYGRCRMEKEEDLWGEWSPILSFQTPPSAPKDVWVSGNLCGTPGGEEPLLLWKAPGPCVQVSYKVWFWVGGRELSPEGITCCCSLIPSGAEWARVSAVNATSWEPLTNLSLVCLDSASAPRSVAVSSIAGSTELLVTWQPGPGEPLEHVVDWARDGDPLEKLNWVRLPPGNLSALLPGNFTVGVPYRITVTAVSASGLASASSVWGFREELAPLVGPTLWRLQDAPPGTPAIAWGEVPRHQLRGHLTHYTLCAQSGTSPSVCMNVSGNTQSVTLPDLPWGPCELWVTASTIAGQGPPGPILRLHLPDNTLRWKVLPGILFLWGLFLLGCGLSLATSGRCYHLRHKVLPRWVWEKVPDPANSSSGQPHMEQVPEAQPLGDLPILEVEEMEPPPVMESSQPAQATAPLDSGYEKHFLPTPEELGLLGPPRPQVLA
inactive: [1] -0.082 | [2] 0.04 | [3] -0.147 | [4] 0.007 | [5] 0.021 | [6] 0.048 | [7] 0.064 | [8] 0.068 | [9] -0.011 | [10] 0.075 | [11] -0.189 | [12] 0.077 | [13] 0.011 | [14] 0.058 | [15] 0.005 | [16] 0.139 | [17] -0.167 | [18] 0.043 | [19] 0.1 | [20] 0.012

IGFBP4 (UniProt P22692)
UniProt P22692, sequence (P22692 whole entry, looked up): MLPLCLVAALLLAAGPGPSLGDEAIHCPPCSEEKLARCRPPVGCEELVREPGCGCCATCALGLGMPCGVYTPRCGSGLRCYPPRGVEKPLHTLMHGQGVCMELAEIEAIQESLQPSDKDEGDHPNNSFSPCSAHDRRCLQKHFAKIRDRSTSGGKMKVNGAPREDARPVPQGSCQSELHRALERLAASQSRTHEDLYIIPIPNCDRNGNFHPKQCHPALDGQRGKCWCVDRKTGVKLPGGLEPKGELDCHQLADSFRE
inactive: [1] -0.03 | [2] -0.14 | [3] 0.023 | [4] 0.093 | [5] -0.124 | [6] 0.178 | [7] -0.051 | [8] -0.217 | [9] 0.108 | [10] 0.076 | [11] 0.011 | [12] -0.015 | [13] 0.171 | [14] -0.04 | [15] 0.047 | [16] 0.028 | [17] 0.054 | [18] 0.032 | [19] 0.034 | [20] -0.09

IMMT isoform 2 (UniProt Q16891)
inactive: [1] -0.057 | [2] 0.043 | [3] 0.051 | [4] -0.022 | [5] -0.07 | [6] -0.021 | [7] -0.026 | [8] 0.021 | [9] 0.007 | [10] 0.047 | [11] 0.053 | [12] -0.011 | [13] 0.022 | [14] 0.054 | [15] 0.051 | [16] 0.015 | [17] -0.028 | [18] 0.058 | [19] 0.035 | [20] -0.106

IK (UniProt Q13123)
inactive: [1] 0.049 | [2] 0 | [3] -0.069 | [4] 0 | [5] 0.055 | [6] -0.022 | [7] -0.016 | [8] -0.11 | [9] -0.004 | [10] -0.065 | [11] -0.139 | [12] -0.067 | [13] -0.06 | [14] -0.007 | [15] 0.054 | [16] 0.031 | [17] 0.239 | [18] 0.038 | [19] 0.022 | [20] 0.148

KLC2 (UniProt Q9H0B6)
UniProt Q9H0B6, sequence (Q9H0B6 whole entry, looked up): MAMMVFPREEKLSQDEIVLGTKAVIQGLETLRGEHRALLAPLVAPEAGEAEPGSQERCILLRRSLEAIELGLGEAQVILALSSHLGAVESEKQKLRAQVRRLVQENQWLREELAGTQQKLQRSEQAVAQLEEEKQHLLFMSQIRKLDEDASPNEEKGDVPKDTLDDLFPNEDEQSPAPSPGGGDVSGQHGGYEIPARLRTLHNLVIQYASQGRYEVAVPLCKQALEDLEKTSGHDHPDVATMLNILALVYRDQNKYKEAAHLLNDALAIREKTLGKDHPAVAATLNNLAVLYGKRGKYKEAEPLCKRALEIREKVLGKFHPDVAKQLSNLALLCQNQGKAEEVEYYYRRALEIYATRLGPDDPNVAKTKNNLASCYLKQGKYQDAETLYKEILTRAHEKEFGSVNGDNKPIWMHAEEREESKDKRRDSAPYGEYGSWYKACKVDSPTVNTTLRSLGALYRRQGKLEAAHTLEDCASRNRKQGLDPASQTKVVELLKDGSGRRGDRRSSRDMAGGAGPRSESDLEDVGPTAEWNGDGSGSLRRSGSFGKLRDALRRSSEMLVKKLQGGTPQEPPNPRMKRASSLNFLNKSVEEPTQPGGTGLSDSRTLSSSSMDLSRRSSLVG
inactive: [1] 0.036 | [2] 0.063 | [3] 0.008 | [4] -0.044 | [5] 0.078 | [6] 0.025 | [7] -0.039 | [8] 0.006 | [9] -0.063 | [10] -0.007 | [11] -0.035 | [12] -0.024 | [14] 0.041 | [15] -0.02 | [16] -0.107 | [17] 0.083 | [18] 0.023 | [19] -0.03 | [20] 0.133
active: [13] -0.309

LENG8 (UniProt Q96PV6)
active: [16] -0.646
inactive: [1] -0.072 | [2] 0.133 | [3] 0.091 | [4] 0.108 | [5] -0.024 | [6] -0.037 | [7] -0.141 | [8] 0.096 | [9] 0.152 | [10] -0.229 | [11] -0.122 | [12] 0 | [13] -0.173 | [14] -0.13 | [15] -0.389 | [17] 0.107 | [18] -0.071 | [19] 0.031 | [20] 0.15

MIER1 isoform 12 (UniProt Q8N108)
UniProt Q8N108, sequence (Q8N108 whole entry, looked up): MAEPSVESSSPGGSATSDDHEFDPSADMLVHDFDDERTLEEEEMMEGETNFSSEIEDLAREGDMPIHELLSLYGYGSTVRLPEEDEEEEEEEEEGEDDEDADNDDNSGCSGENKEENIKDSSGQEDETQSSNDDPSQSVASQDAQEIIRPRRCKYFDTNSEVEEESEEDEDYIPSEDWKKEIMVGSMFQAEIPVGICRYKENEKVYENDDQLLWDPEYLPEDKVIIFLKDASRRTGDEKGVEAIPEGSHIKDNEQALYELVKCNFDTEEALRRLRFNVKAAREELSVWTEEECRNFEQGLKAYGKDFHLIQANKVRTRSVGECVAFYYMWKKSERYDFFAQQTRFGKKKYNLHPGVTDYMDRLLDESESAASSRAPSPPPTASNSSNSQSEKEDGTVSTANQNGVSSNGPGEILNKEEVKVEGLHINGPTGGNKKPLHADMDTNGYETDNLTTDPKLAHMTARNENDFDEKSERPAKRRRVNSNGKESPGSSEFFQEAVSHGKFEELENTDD
active: [1] 0.399
inactive: [2] 0.009 | [3] 0.016 | [4] -0.031 | [5] 0.024 | [6] 0.014 | [7] 0.001 | [8] 0.02 | [9] -0.06 | [10] 0.028 | [11] 0.055 | [12] -0.012 | [13] -0.035 | [14] 0.033 | [15] -0.021 | [16] -0.062 | [17] 0.03 | [18] -0.013 | [19] 0.027 | [20] -0.122

LPGAT1 (UniProt Q92604)
UniProt Q92604, sequence (Q92604 whole entry, looked up): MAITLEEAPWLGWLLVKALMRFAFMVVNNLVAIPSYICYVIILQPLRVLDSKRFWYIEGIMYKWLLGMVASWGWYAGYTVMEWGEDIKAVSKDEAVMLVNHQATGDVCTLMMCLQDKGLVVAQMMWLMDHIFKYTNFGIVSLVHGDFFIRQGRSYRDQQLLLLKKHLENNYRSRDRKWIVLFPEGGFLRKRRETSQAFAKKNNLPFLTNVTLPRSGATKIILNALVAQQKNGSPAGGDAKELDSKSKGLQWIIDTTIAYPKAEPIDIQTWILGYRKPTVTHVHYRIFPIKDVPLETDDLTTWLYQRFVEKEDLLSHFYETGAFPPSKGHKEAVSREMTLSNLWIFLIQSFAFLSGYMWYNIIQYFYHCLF
inactive: [1] -0.005 | [2] 0.022 | [3] 0.201 | [4] -0.274 | [5] 0.183 | [6] 0.098 | [7] -0.043 | [8] -0.025 | [9] 0.017 | [10] 0.115 | [11] -0.115 | [12] -0.05 | [13] 0.064 | [14] 0.041 | [15] -0.066 | [16] -0.277 | [17] -0.057 | [18] 0.013 | [19] 0.037 | [20] 0.069

LMNA (UniProt P02545)
UniProt P02545, sequence (P02545 whole entry, looked up): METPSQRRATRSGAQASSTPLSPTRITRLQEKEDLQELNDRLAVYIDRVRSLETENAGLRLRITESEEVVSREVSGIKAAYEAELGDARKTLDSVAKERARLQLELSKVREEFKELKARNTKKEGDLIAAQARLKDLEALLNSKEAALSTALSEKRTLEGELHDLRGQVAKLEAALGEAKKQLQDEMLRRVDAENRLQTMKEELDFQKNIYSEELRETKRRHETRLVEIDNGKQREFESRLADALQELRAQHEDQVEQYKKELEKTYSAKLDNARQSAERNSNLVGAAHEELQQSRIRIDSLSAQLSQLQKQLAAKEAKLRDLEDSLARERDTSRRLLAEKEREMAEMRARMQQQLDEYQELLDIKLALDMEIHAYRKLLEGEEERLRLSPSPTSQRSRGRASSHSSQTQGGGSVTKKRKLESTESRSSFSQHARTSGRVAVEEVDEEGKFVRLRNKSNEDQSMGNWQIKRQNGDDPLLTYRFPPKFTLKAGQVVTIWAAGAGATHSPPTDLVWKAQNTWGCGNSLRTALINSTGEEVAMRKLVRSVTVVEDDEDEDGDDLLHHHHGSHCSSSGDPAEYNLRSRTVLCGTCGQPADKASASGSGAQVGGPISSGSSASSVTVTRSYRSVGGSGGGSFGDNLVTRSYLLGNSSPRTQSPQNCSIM
inactive: [1] -0.025 | [2] 0.116 | [3] 0.009 | [4] -0.106 | [5] -0.031 | [6] 0.035 | [7] -0.049 | [8] -0.171 | [9] -0.086 | [10] 0.013 | [11] 0.006 | [12] -0.023 | [13] -0.18 | [14] -0.058 | [15] 0.115 | [16] 0.076 | [17] 0 | [18] -0.057 | [19] 0.005 | [20] -0.017
